# According to PubChem BioAssay (NCI):
# “And” between values parts separate entries of the source, which are not always exact repeats. Identical values can stand only once. The panel holds about 83,000 compounds, 20% with a hit somewhere; the sample as a whole holds those more often.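 Single-concentration screen, 48 h exposure, 96-well plates. Endpoint: percent growth. Below 10 = active.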 Unmarked numbers belong to inactive results. The source made the active and inactive calls.
# How the values were obtained:
# Assay in all cases: NCI-60 one-dose screen, 48 h (100 = growth as untreated, 0 = no growth, -100 = all killed)
# NCI-H226 lung = settings: 10 µM
# NCI-H322M lung = settings: 10 µM
# HOP-62 NSCLC = settings: 10 µM
# NCI-H522 lung = settings: 10 µM
# COLO 205 colon = settings: 10 µM
# DU-145 prostate = settings: 10 µM
# SF-268 CNS = settings: 10 µM
# SF-295 CNS = settings: 10 µM
# SF-539 CNS = settings: 10 µM
# M14 melanoma = settings: 10 µM
# HCT-15 colon = settings: 10 µM
# SNB-75 CNS = settings: 10 µM
# SNB-19 CNS = settings: 10 µM
# U251 CNS = settings: 10 µM
# PC-3 prostate = settings: 10 µM
# SK-MEL-5 melanoma = settings: 10 µM
# UACC-62 melanoma = settings: 10 µM
# SK-MEL-28 melanoma = settings: 10 µM
# SK-MEL-2 melanoma = settings: 10 µM
# HL-60(TB) leukemia = settings: 10 µM unless noted
smiles,measurement,setting,value
CC(C)N=C([Se])NC(=O)c1cccs1,growth,NCI-H226 lung,64.6%
same,growth,NCI-H322M lung,-2.73% (active)
same,growth,HOP-62 NSCLC,-2.97% (active)
same,growth,NCI-H522 lung,41.1%
same,growth,COLO 205 colon,84.7%
same,growth,DU-145 prostate,-14.3% (active)
same,growth,SF-268 CNS,59.4%
same,growth,SF-295 CNS,-14% (active)
same,growth,SF-539 CNS,-63.3% (active)
same,growth,M14 melanoma,8.28% (active)
same,growth,HCT-15 colon,34.9%
same,growth,SNB-75 CNS,-28.6% (active)
same,growth,SNB-19 CNS,4.61% (active)
same,growth,U251 CNS,12.2%
same,growth,PC-3 prostate,8.44% (active)
same,growth,SK-MEL-5 melanoma,-59.7% (active)
same,growth,UACC-62 melanoma,27.5%
same,growth,SK-MEL-28 melanoma,60.2%
same,growth,SK-MEL-2 melanoma,-57.7% (active)
same,growth,HL-60(TB) leukemia,56%
CCOC(=O)C1=C(Nc2ccccc2)C(=O)OC12C(=O)Nc1ccccc12 (stereo unspecified),growth,NCI-H226 lung,115%
same,growth,NCI-H322M lung,103%
same,growth,HOP-62 NSCLC,97.6%
same,growth,NCI-H522 lung,96.5%
same,growth,COLO 205 colon,119%
same,growth,DU-145 prostate,114%
same,growth,SF-268 CNS,95.7%
same,growth,SF-295 CNS,107%
same,growth,SF-539 CNS,97.6%
same,growth,M14 melanoma,105%
same,growth,HCT-15 colon,105%
same,growth,SNB-75 CNS,80.6%
same,growth,SNB-19 CNS,96.4%
same,growth,U251 CNS,109%
same,growth,PC-3 prostate,91.3%
same,growth,SK-MEL-5 melanoma,107%
same,growth,UACC-62 melanoma,93.5%
same,growth,SK-MEL-28 melanoma,107%
same,growth,SK-MEL-2 melanoma,99.9%
same,growth,HL-60(TB) leukemia,102%
COc1cc(OC)c(/C=C/C(=O)c2nc3ccccc3n2Cc2ccc(F)cc2)c(OC)c1,growth,NCI-H226 lung,72.8%
same,growth,NCI-H322M lung,104%
same,growth,HOP-62 NSCLC,58.9%
same,growth,NCI-H522 lung,79.6%
same,growth,COLO 205 colon,108%
same,growth,DU-145 prostate,92.1%
same,growth,SF-268 CNS,72.1%
same,growth,SF-295 CNS,75.7%
same,growth,SF-539 CNS,60.9%
same,growth,M14 melanoma,103%
same,growth,HCT-15 colon,78.9%
same,growth,SNB-75 CNS,0.098% (active)
same,growth,SNB-19 CNS,51.5%
same,growth,U251 CNS,101%
same,growth,PC-3 prostate,71%
same,growth,SK-MEL-5 melanoma,88.6%
same,growth,UACC-62 melanoma,62.5%
same,growth,SK-MEL-28 melanoma,92.8%
same,growth,SK-MEL-2 melanoma,104%
same,growth,HL-60(TB) leukemia,67.7%
COc1ccc(OC)c(/C=C/C(=O)c2nc3ccccc3n2Cc2ccc(F)cc2)c1,growth,NCI-H226 lung,-42.4% (active)
same,growth,NCI-H322M lung,6.69% (active)
same,growth,HOP-62 NSCLC,-40.4% (active)
same,growth,NCI-H522 lung,-52.4% (active)
same,growth,COLO 205 colon,-58.3% (active)
same,growth,DU-145 prostate,4.91% (active)
same,growth,SF-268 CNS,14.8%
same,growth,SF-295 CNS,-21.3% (active)
same,growth,SF-539 CNS,-80.4% (active)
same,growth,M14 melanoma,-7.79% (active)
same,growth,HCT-15 colon,-61.8% (active)
same,growth,SNB-75 CNS,15.4%
same,growth,SNB-19 CNS,-38.9% (active)
same,growth,U251 CNS,-74% (active)
same,growth,PC-3 prostate,0.247% (active)
same,growth,SK-MEL-5 melanoma,-21.1% (active)
same,growth,UACC-62 melanoma,-57.6% (active)
same,growth,SK-MEL-28 melanoma,-53% (active)
same,growth,SK-MEL-2 melanoma,-28.2% (active)
COC(=O)C[C@](O)(CCCC(C)C)C(=O)O[C@H]1C(OC)=C[C@@]23CCCN2CCc2cc4c(cc2[C@@H]13)OCO4,growth,NCI-H226 lung,-12.3% (active)
same,growth,NCI-H322M lung,25.4%
same,growth,HOP-62 NSCLC,21.3%
same,growth,NCI-H522 lung,-59.4% (active)
same,growth,COLO 205 colon,-2.77% (active)
same,growth,DU-145 prostate,-3.16% (active)
same,growth,SF-268 CNS,3.83% (active)
same,growth,SF-295 CNS,-8.14% (active)
same,growth,SF-539 CNS,-47.7% (active)
same,growth,M14 melanoma,-46.4% (active)
same,growth,HCT-15 colon,-21.1% (active)
same,growth,SNB-75 CNS,-46.7% (active)
same,growth,SNB-19 CNS,-27.7% (active)
same,growth,U251 CNS,-19.5% (active)
same,growth,PC-3 prostate,1.16% (active)
same,growth,SK-MEL-5 melanoma,-39% (active)
same,growth,UACC-62 melanoma,0.442% (active)
same,growth,SK-MEL-28 melanoma,-24.3% (active)
same,growth,SK-MEL-2 melanoma,-0.0193% (active)
same,growth,HL-60(TB) leukemia,-28.7% (active)
COc1cc(OC)c(S(=O)(=O)N(CCCl)CCCl)cc1C(=O)/C=C/c1ccc(C)cc1,growth,NCI-H226 lung,81.5%
same,growth,NCI-H322M lung,89.1%
same,growth,HOP-62 NSCLC,70.8%
same,growth,NCI-H522 lung,82.6%
same,growth,COLO 205 colon,117%
same,growth,DU-145 prostate,88.3%
same,growth,SF-268 CNS,67.2%
same,growth,SF-295 CNS,66.7%
same,growth,SF-539 CNS,56.9%
same,growth,M14 melanoma,86.4%
same,growth,HCT-15 colon,81.8%
same,growth,SNB-75 CNS,90.1%
same,growth,SNB-19 CNS,29.8%
same,growth,U251 CNS,-2.54% (active)
same,growth,PC-3 prostate,67.6%
same,growth,SK-MEL-5 melanoma,97.5%
same,growth,UACC-62 melanoma,74.3%
same,growth,SK-MEL-28 melanoma,102%
same,growth,SK-MEL-2 melanoma,92.3%
same,growth,HL-60(TB) leukemia,65.6%
COc1ccc(/C=C/c2nc3ccccc3c(=O)n2CC(=O)Nc2ccc(Cl)cc2)cc1,growth,HL-60(TB) leukemia,96.2%
OC1CCC(Cn2c(C(F)(F)F)cc3c(Cl)ncnc32)CC1 (stereo unspecified),growth,HL-60(TB) leukemia,-37.5% (active)
COc1ccccc1[C@H]1C(C(=O)c2ccc(O)cc2)C2(N[C@@H]1c1ccccc1)C(=O)Nc1ccc(Br)cc12 (stereo partly specified),growth,HL-60(TB) leukemia,10.5%
CC(C)(C)c1cc(/C=C2\S/C(=N/c3ncn[nH]3)NC2=O)cc(C(C)(C)C)c1O,growth,HL-60(TB) leukemia,6.76% (active)
CCOP(=O)(OCC)O[C@H]1CC[C@]2(C)[C@H]3CC[C@@H]4[C@@H]([C@](C)(O)CCC=C(C)C)CC[C@@]4(C)[C@]3(C)CC[C@H]2C1(C)C,growth,HL-60(TB) leukemia,0.463% (active)
C#C[C@]1(O)CC[C@H]2[C@@H]3CC=C4c5sc(Nc6ccc(N(C)C)cc6)nc5CC[C@]4(C)[C@H]3CC[C@@]21C,growth,HL-60(TB) leukemia,-26.1% (active)
CCOC(=O)C1=C(N)N(c2ccccc2)C2=C(C(=O)CC(C)(C)C2)C1c1ccc(Cl)cc1 (stereo unspecified),growth,HL-60(TB) leukemia,6.03% (active)
COc1ccc2c(c1)C(=N/N=C(\C)c1ccc(OC)c(S(N)(=O)=O)c1)C(=O)N2,growth,HL-60(TB) leukemia,91.7%
CS(=O)(=O)c1ccc(-n2nc(C(=O)NCc3ccccc3)cc2-c2ccc(Cl)cc2)cc1,growth,HL-60(TB) leukemia,83%
O=C(Nc1nc2ccc([N+](=O)[O-])cc2s1)Nc1ccccc1F,growth,HL-60(TB) leukemia,-8.08% (active)
O=C(c1ccc(O)cc1)C1[C@H](c2ccccc2Br)[C@@H](c2ccccc2)NC12C(=O)Nc1ccccc12 (stereo partly specified),growth,HL-60(TB) leukemia,19.8%
CN(C(=O)c1ccc(C(F)(F)F)cc1C(F)(F)F)c1sc2c(c1C#N)CCC(=O)C2,growth,HL-60(TB) leukemia,55.3%
Cc1c(C(=O)NNC(=O)Nc2ccc(Cl)cc2)nnn1-c1ccc(Br)cc1,growth,HL-60(TB) leukemia,103%
Cn1cc(-c2cc3nc(-c4cn(C)c5ncc(Br)cc45)cc(N)n3n2)c2ccccc21,growth,HL-60(TB) leukemia,-60.3% (active)
O=CNc1ccc(-n2cnc3cc(-c4ccc(O)cc4)ccc32)cc1,growth,HL-60(TB) leukemia,64.2%
CC(=O)c1c2c(c3ccc4c5ccccc5ccc4n13)C(=O)c1ccccc1C2=O,growth,HL-60(TB) leukemia,94.2%
C=C1CC[C@@H]2[C@]3(C)COC(c4ccco4)O[C@@H]3CC[C@@]2(C)[C@@H]1C/C=C1/C(=O)OCC1OC(C)=O (stereo partly specified),growth,HL-60(TB) leukemia,-5.13% (active)
COc1ccc(-c2ccnc(SCc3cc4ccccc4[nH]c3=O)n2)cc1,growth,HL-60(TB) leukemia,34.1%
CN(C)CCn1c2ccccc2c2nc3cc4ccccc4cc3nc21,growth,HL-60(TB) leukemia,-51.2% (active)
Cn1cc(-c2cc3nc(-c4cn(C)c5ncc(Br)cc45)cc(N)n3n2)c2cc(F)ccc21,growth,HL-60(TB) leukemia,1.38% (active)
CCCS(=O)(=O)N1CCCC(C(=O)Nc2nc3ccc(NC(=O)c4ccc(F)c(OC)c4F)cc3s2)C1 (stereo unspecified),growth,HL-60(TB) leukemia,27.3%
O=C1/C(=C/C=C/c2ccco2)SC(=S)N1CC(=S)C1C=CS(=O)(=O)C1 (stereo unspecified),growth,HL-60(TB) leukemia,59.4%
CCCCCCCOc1ccc(S(=O)(=O)Nc2ccc(C)c(F)c2C(=O)O)cc1,growth,HL-60(TB) leukemia,89.8%
Cn1cc(/C=N/Nc2ccnc3cc(Cl)ccc23)c2ccccc21,growth,HL-60(TB) leukemia,-60.3% (active)
CCN1CCN(Cc2ccc(C(=O)Nc3cccc(Nc4ccc5c(OC)cccc5n4)c3)cc2C(F)(F)F)CC1,growth,HL-60(TB) leukemia,-57.1% (active)
CS(=O)(=O)Nc1cccc(-n2c(COc3ccc(OC(F)(F)F)cc3)nc3ccccc32)c1,growth,HL-60(TB) leukemia,111% and 95.1%
COc1cc(CNC(=O)C[C@H](C)CCC=C(C)C)ccc1OCc1cn(-c2cccc(C(F)(F)F)c2)nn1,growth,HL-60(TB) leukemia,96.3%
O=C(O)CCCCCCCCCCN1C(=O)/C(=C/c2cnc(-c3ccc(Cl)cc3)s2)SC1=S,growth,HL-60(TB) leukemia,33.7%
Cc1ccc(-c2cc(-c3ccccc3)[nH]c(=O)c2C#N)cc1,growth,HL-60(TB) leukemia,86.9%
O=C(c1ccccc1)c1ccc2nc(-c3ccc(F)cc3)[nH]c2c1,growth,HL-60(TB) leukemia,36.1%
O=C(COc1ccc(NC(=O)Nc2ccc(Cl)c(Cl)c2)cc1)N=Nc1c(O)[nH]c2ccc([N+](=O)[O-])cc12,growth,HL-60(TB) leukemia,92.4%
Cc1nn(-c2ccccc2)c2nc(C)n(CC(=O)N/N=C/c3cccc([N+](=O)[O-])c3)c(=O)c12,growth,HL-60(TB) leukemia,99%
CC(C)(C)OC(=O)N1CCC2(CC1)Oc1ccccc1[C@H]1CC(c3ccc(Br)cc3)=NN12,growth,HL-60(TB) leukemia,64.1%
CC1=C(C(=O)Nc2ccccc2)C(c2cccc(Cl)c2Cl)n2c(nc3ccccc32)N1 (stereo unspecified),growth,HL-60(TB) leukemia,9.78% (active)
Nc1nc(-c2ccccc2)c(N=Nc2ccc(Cl)cc2[N+](=O)[O-])s1,growth,HL-60(TB) leukemia,83.8%
COc1ccc(-c2cc(-c3cc(C(=O)c4ccccc4)n4ccc(C)cc34)nc(N)c2C#N)cc1,growth,HL-60(TB) leukemia,99.7%
Clc1ccccc1Nc1nnc(-c2c[nH]c3ccccc23)o1,growth,HL-60(TB) leukemia,-0.476% (active)
O=C1Nc2ccc(Cl)cc2/C1=C/c1cccc(OCc2ccccc2)c1,growth,HL-60(TB) leukemia,8.8% (active)
CN(C(=O)c1ccc(C(C)(C)C)cc1)c1sc2c(c1C#N)CCC(=O)C2,growth,HL-60(TB) leukemia,52.4%
COc1ccccc1-n1cc(C#N)c(N)c1C(=O)c1ccc(Cl)cc1Cl,growth,HL-60(TB) leukemia,1.26% (active)
O=C(CSc1nc2sc3c(c2c(=O)n1-c1ccc(Cl)cc1)CCCC3)NNC(=O)c1ccc(F)cc1,growth,HL-60(TB) leukemia,109%
Nc1nc(Nc2ccc(Cl)cc2)n(Cc2cccc(Br)c2)n1,growth,HL-60(TB) leukemia,-14.2% (active)
